From ChEMBL document CHEMBL3988442, “University of Dundee, Small-Polar-MMV Screening Library” (2021) come the findings set out here.

Out of some 69,000 compounds screened, about 1,000 (1.4%) showed an effect of 50% or more. The full list was thinned out, with strong results kept by preference.

The subject of the test is Leishmania donovani. Put plainly: Leishmania intramacrophage assay. It counts as functional, organism-based. On the set-up: scale not given: in the data most compounds retested in dose-response had high values.

For the compound `O=C(NCCN1CCC(c2cccs2)CC1)Nc1cccs1`, the “Percent Effect” value (30 µM, 30.03 µM) came out at 29.53%.

As for `COCC(=O)NC1CC2(CCN(Cc3ccco3)CC2)c2ccccc21.O=C(O)C(F)(F)F` (centres undefined), the “Percent Effect” value (30 µM, 30.03 µM) was -18.66%.

As to `CCOCC1CCN(C(=O)Nc2ccc(-c3csnn3)cc2)C1` (centres undefined), the “Percent Effect” value (30.3 µM, […]) is -4.056%.

`CCCC(=O)NC1CCN(c2ccccc2S(=O)(=O)CC)CC1`: the “Percent Effect” value (30 µM) was -8.378%.

Turning to `Cc1ccc(C2(CN3CCN(c4ncccn4)CC3)CCNCC2)nc1`, the “Percent Effect” value (30.3 µM, […]) is reported as -2.357%.

Consider `Cc1ccc(C)c(N2CCN(CC3(O)CCNC3)CC2)c1` (centres undefined), for which, under “30.3 µM, […]”, the “Percent Effect” value is listed as 98.99%.

As to `Cc1ccccc1N1CCCN(CC2(O)CCCNC2)CC1` (centres undefined), under “30.3 µM, […]”, the “Percent Effect” value was 97.82%.

On to `CCOc1ccccc1N1CCN(CC2(O)CCCNC2)CC1` (centres undefined), for which, under “30.3 µM, […]”, the “Percent Effect” value is given as 12.99%.

Turning to `Cc1ccc(NCC2(O)CCNCC2)cc1C`, under “30.3 µM, […]”, the “Percent Effect” value is given as -19.76%.

As to `CSCC(=O)N1CCCN(c2ccccc2C)CC1`, the “Percent Effect” value (30 µM, 30.03 µM) is reported as 12.81%.

Turning to `OC(CNCCc1nnc2ccccn12)c1ccc2c(c1)OCO2` (centres undefined), the “Percent Effect” value (30.3 µM, […]) worked out at 14.08%.

`CCn1c(CN2CCCC2)nnc1C1CCN(Cc2ccc(C)o2)CC1`: the “Percent Effect” value (30 µM, 30.03 µM) was 43.06%.

With `CC[C@@]1(O)CCN(C(=O)CCSCc2ccc(F)cc2)C[C@H]1O`, the “Percent Effect” value (30.3 µM, […]) is reported as -8.433%.

Turning to `CCc1cnc(CN(C)C2CCN(CC3CCN(C(C)=O)CC3)C2)o1` (centres undefined), the “Percent Effect” value (30.3 µM, […]) is 21.9%.

Consider `CCc1cnc(CN(C)C2CCN(CC3CCC3)C2)o1` (centres undefined), for which, under “30.3 µM, […]”, the “Percent Effect” value is recorded as 50.08%.

As to `CCc1cnc(CN(C)C2CCN(CC3CCOCC3)C2)o1` (centres undefined), the “Percent Effect” value (30.3 µM, […]) amounted to 46.35%.

With `CC1(C)CN(Cc2csc(CS(C)(=O)=O)n2)Cc2ccccc21`, the “Percent Effect” value (30.3 µM, […]) is given as -3.043%.

Take `Cc1cccc(N2CCN(CCNC(=O)c3ccnn3C)CC2)c1`: the “Percent Effect” value (30 µM, 30.03 µM) is 32.04%.

Consider `Fc1ccc(C(CNc2ccncn2)N2CCCCC2)cc1` (centres undefined), for which the “Percent Effect” value (30.3 µM, […]) was found to be 33.33%.

Consider `Fc1ccccc1C(CNc1ccncn1)N1CCCC1` (centres undefined), for which the “Percent Effect” value (30.3 µM, […]) is on record as 13.69%.

Take `Fc1ccc(C(CNc2ccncn2)N2CCCC2)cc1` (centres undefined): the “Percent Effect” value (30.3 µM, […]) amounted to 64.07%.

For the compound `O=C(CCN1CCCCO1)NCc1cn2c(n1)SCC2`, the “Percent Effect” value (30.3 µM, […]) is reported as -7.597%.

As to `CC(CNC(=O)c1cnc[nH]1)Oc1ccc(Cl)cc1` (centres undefined), under “30.3 µM, […]”, the “Percent Effect” value is given as -8.982%.

As for `CS(=O)(=O)Cc1nc(CNc2ccc(F)c(F)c2)cs1`, the “Percent Effect” value (30.3 µM, […]) was -2.721%.

With `Cc1cc(C)n(CCCn2cncc2-c2ccc3c(c2)CC(C)N3C)n1.Cl` (centres undefined), the “Percent Effect” value (30.3 µM, […]) stood at 2.187%.

For `Cc1nonc1OCCNC(=O)COc1ccc(F)cc1F`, under “30.3 µM, […]”, the “Percent Effect” value was determined as 56.45%.

As for `Cc1noc(Cl)c1CC(=O)NCCOc1ccc(F)cc1F`, under “30.3 µM, […]”, the “Percent Effect” value worked out at 8.93%.

For `Cc1nonc1OCCNC(=O)COc1ccc(Cl)cc1Cl`, the “Percent Effect” value (30.3 µM, […]) was found to be 19.12%.

With `O=C(c1ccc(COc2ccc(Cl)cc2)o1)N1N=CCC1(O)C(F)(F)F` (centres undefined), where the note is “30.3 µM, […]”, the “Percent Effect” value is -74.85%.

For `CCSCCC(C)N(C)C(=O)c1ccc(C)o1` (centres undefined), the “Percent Effect” value (30.3 µM, […]) turned out to be 26.69%.

With `Cn1ccnc1CN1CCc2c(COCC3CC3)nn(C)c2C1`, the “Percent Effect” value (30.3 µM, […]) is on record as 17.02%.

Turning to `Cc1cc(CN2CC[C@@H]3[C@@H](CCC(=O)N3CCc3c[nH]cn3)C2)oc1C`, under “30.3 µM, […]”, the “Percent Effect” value amounted to 21.24%.

`O=C(c1nnn(-c2ccccc2Cl)c1-c1ccccn1)N1CCSCC1`: the “Percent Effect” value (30.3 µM, […]) came to 1.038%.

With `COCC(=O)NC(C)c1sc(-c2ccccc2F)nc1C` (centres undefined), the “Percent Effect” value (30.3 µM, […]) is on record as 18.86%.

Take `CCC(=O)NCC(=O)NC(C)c1sc(-c2ccccc2F)nc1C` (centres undefined): where the note is “30.3 µM, […]”, the “Percent Effect” value stood at 52.49%.

For the compound `CC(=O)NCCC(=O)NC(C)c1sc(-c2ccccc2F)nc1C` (centres undefined), where the note is “30.3 µM, […]”, the “Percent Effect” value is recorded as -1.241%.

For `CC(CNC(=O)Nc1cn[nH]c1)N1CCCC1` (centres undefined), the “Percent Effect” value (30 µM) came out at 4.879%.

For `CC(=O)N(C)c1nc(CN2CCN(Cc3nccn3C)CC2)cs1`, the “Percent Effect” value (30.3 µM, […]) came out at 5.012%.

On to `CN1CCCC2(CCN(S(=O)(=O)c3c(Cl)nc4sccn34)C2)C1=O` (centres undefined), for which the “Percent Effect” value (30.3 µM, […]) is recorded as 41%.

As to `O=S(=O)(c1c(Cl)nc2sccn12)N1CCCC2(CCNC2)C1` (centres undefined), the “Percent Effect” value (30.3 µM, […]) came to 49.51%.

As to `O=S(=O)(c1c(Cl)nc2sccn12)N1CCC2(CCNCC2)C1`, under “30.3 µM, […]”, the “Percent Effect” value was 51.47%.

Regarding `CSCCc1n[nH]c2c1CN(S(=O)(=O)c1c(C)nn(C)c1C)CC2`, the “Percent Effect” value (30.3 µM, […]) is given as -0.401%.

As to `CCCSc1ccccc1NC(=O)N1CCN(C(=O)c2ccc[nH]2)CC1`, for the setting “30.3 µM, […]”, the “Percent Effect” value was 22.55%.

Take `c1coc(-c2nc3c(c(NCc4n[nH]c5c4CCC5)n2)CCNCC3)c1`: the “Percent Effect” value (30.3 µM, […]) is on record as 1.11%.

In the case of `c1ccc(-c2nc3c(c(NCc4nnc5n4CCC5)n2)CCNC3)cc1`, the “Percent Effect” value (30.3 µM, […]) is 11%.

On to `c1ccc(-c2nc3c(c(NCc4n[nH]c5c4CCC5)n2)CCNC3)cc1`, for which the “Percent Effect” value (30.3 µM, […]) is reported as 100.2%.

As to `Cc1ncsc1CN1CC(C)(C2CC2)CC1=O` (centres undefined), under “30.3 µM, […]”, the “Percent Effect” value was -1.864%.

Consider `CC(=O)N1CCC(C)(c2cc(C(=O)NCC(C)(C)C)nc(C)n2)CC1`, for which the “Percent Effect” value (30.3 µM, […]) was -26.7%.

Turning to `Cc1[nH]c2ccc(CNC3CCN(Cc4ccccn4)CC3)cc2c1C`, where the note is “30.3 µM, […]”, the “Percent Effect” value turned out to be 65.08%.

In the case of `Cc1n[nH]c2ncc(CNC3CCN(Cc4ccccn4)CC3)cc12.Cl`, for the setting “30.3 µM, […]”, the “Percent Effect” value was determined as 23.69%.

Regarding `Cc1cc(NC2CCN(Cc3ccccn3)CC2)n2nc(C)c(C)c2n1`, under “30.3 µM, […]”, the “Percent Effect” value is 27.06%.

`Cc1cc2[nH]c(=O)c(=O)[nH]c2cc1S(=O)(=O)NC1CCCCC1`: the “Percent Effect” value (30.3 µM, […]) stood at 4.835%.

As for `Cc1cc2nc(O)c(O)nc2cc1S(=O)(=O)NC1CC1`, where the note is “30.3 µM, […]”, the “Percent Effect” value is recorded as 53.32%.

For the compound `Cc1cc2[nH]c(=O)c(=O)[nH]c2cc1S(=O)(=O)NC1CCC(C)CC1` (centres undefined), the “Percent Effect” value (30.3 µM, […]) stood at 6.826%.
